Screening data as filed in PubChem.
Shown are actives, neighbours in structure and some others; about 3.2% of the full set was active somewhere.
VACV Venus inh – inhibitors of vaccinia virus (Venus reporter); Vaccinia virus Venus reporter expression, fluorescence; Potency, µM (doses to about 36.5 µM), inactives show at the top dose activity change, negative = inhibition, hits mostly inhibitors; 0.46% of 330,000 active; calls by dose curve; tested in A549 cells; further: nearly all actives have a fitted effect of over 30% in size
Lassa entry inh – blocks Lassa virus binding to or entry into cells; Lassa virus pseudotype entry inhibition, cell reporter; 1.2% of 300,000 active; Potency, µM (highest dose often 37.9 µM), without a hit: at the highest dose activity change, negative = inhibition, usual class: inhibitors; calls by dose curve; tested in HEK293 cells; further: nearly all actives have a fitted effect of over 50% in size
FMDV antiviral – antivirals against foot and mouth disease virus | FMDV antiviral cell-based qHTS | Potency, µM (series often up to 57.9 µM), inactives show at the highest dose activity change, negative = inhibition, actives largely listed as inhibitors | 1.2% of 410,000 active | AID 1159524; calls by dose curve; tested in HEK293T cells; further: read-out not given here; nearly all actives have a fitted effect of over 45% in size
Marburg entry inh – Marburg virus entry inhibition; Marburg virus pseudotyped entry inhibition, cell reporter; Potency, µM (doses to about 37.8 µM), for the others: at the top dose activity change, negative = inhibition, usual class: inhibitors; 1.8% of 300,000 active; AID 540276; calls by dose curve; tested in HEK293 cells
Vaccinia mCherry – inhibitors of vaccinia virus infection (mCherry reporter signal); Vaccinia virus mCherry reporter infection, fluorescence; Potency, µM (highest dose often 36.5 µM), for the others: at the top dose activity change, negative = inhibition, usual class: inhibitors; 0.63% of 310,000 active; AID 720579; calls by dose curve; tested in A549 cells; further: nearly all actives have a fitted effect of over 35% in size
* marks the source's active call; other numbers are inactive results; i = inactive; ? = inconclusive; nt = not tested or not shown; ! = repeats disagree; [ ] = remark or other dose. On the % scale 0 is the no-effect control and ±100 the full control effect; potency means the concentration at half of the fitted maximal effect.

SMILES	VACV Venus inh	Lassa entry inh	FMDV antiviral	Marburg entry inh	Vaccinia mCherry
O=c1c(O)c(-c2cc(O)c(O)c(O)c2)oc2cc(O)cc(O)c12	-14%	?	-19%	22µM*	-11%
CCCCN(CCCC)Cc1cc(=O)oc2cc(C)cc(C)c12	1%	1%[46.1 µM]	-17%	nt	14%
Cc1oc(-c2cccc3ccccc23)nc1CN1CCN(c2ncnc3ccccc23)CC1	-29%	?	16µM*	?	-36%
CC(=O)Nc1nc(-c2ccc([N+](=O)[O-])cc2)cs1	nt	11%	7%	2%	nt
Cn1c(=O)c2c(ncn2CC(=O)N/N=C/c2ccc(Br)s2)n(C)c1=O	-7%	5%	0%	3%	-12%
O=C(Nc1cccc(S(=O)(=O)NC2=NCCCCC2)c1)c1ccc(Cl)cc1	-24%	?	?	?	-15%
CCc1ccc(C2CC(c3ccc(C)cc3)Nc3nc(N)nn32)cc1 (configuration not stated)	32µM*	7%	-18%	3%	100µM*
CC(C)Oc1cccc(C(=O)Nc2ccc(Br)cc2F)c1	?	2µM*	0%	?	-29%
O=c1cc(-c2ccco2)oc2c1ccc1ccccc12	-7%	?	-15%	9%	-10%
Cc1cc(OCC(=O)N2CCc3ccccc3C2)c(C)cc1Br	-15%	?	5%	?	i
COc1ccccc1-c1ccnc(-n2ncc(C(=O)N(C)C(C)c3ccon3)c2C2CC2)n1 (configuration not stated)	2%	nt	47%	nt	-10%
O=C(Nc1ccccc1O)c1ccc(NC(=O)C2CC2)cc1	-25%	-20%[46.1 µM]	4%	?	-25%
CC[C@H](C)[C@@H]1NC(=O)CNC(=O)c2csc(n2)[C@H](C(C)(C)O)OC(=O)C(C)(C)[C@H](CCCC(C)(Cl)Cl)OC(=O)c2csc1n2	6.3µM*	nt	-14%	nt	5.6µM*
Cc1ccc(NS(=O)(=O)c2cc(NC(=O)c3ccc4c(c3)NC(=O)CS4)ccc2C)c(C)c1	-12%	?	?	10µM*	i
CC(=O)[C@@]1(O)CC[C@H]2[C@@H]3C=C(Cl)C4=CC(=O)[C@@H]5C[C@@H]5[C@]4(C)[C@H]3CC[C@@]21C	-7%	nt	-10%	nt	-12%
CCCCCN1C(=O)c2ccccc2[C@@]2(C(=O)OCC)Cc3cc(Cl)ccc3[C@@H]12	-25%	nt	?	nt	?
CCOc1ccccc1CN1CCC(CO)(CCOc2ccccc2)CC1	-12%	-15%	-12%	-9%[46.1 µM]	-15%
O=C(NCCc1ccc(Cl)cc1)c1cc(-c2ccc(Cl)cc2)n[nH]1	-2%	3%[46.1 µM]	0%	nt	-3%
C=CCN1C(=O)S/C(=C/c2ccc(Sc3nc4ccccc4[nH]3)o2)C1=O	-23%	20µM*	28µM*	?	?
O=C(COC(=O)c1ccccc1C(=O)c1ccccc1)Nc1ccc(SC(F)F)cc1	-29%	16µM*	?	?	-9%
C/C(=N\N1CCCCC1c1cccnc1)c1c(O)n(C2CCCCC2)c(=S)[nH]c1=O (configuration not stated)	-16%	?	-29%	15µM*	?
C[C@@H]1CN([C@H](C)CO)C(=O)CCCn2nncc2CO[C@@H]1CN(C)C(=O)Nc1cccc2ccccc12	-8%	nt	-11%	nt	7%
CNCCCOc1ccc(C(C)(C)c2ccccc2)cc1	nt	nt	nt	0%	nt
COc1cccc(OC)c1OCCCN1CCC(Cc2ccccc2)CC1	-4%	?	19%	11µM*	-14%
COC(=O)C1CCCCN1Cc1ccc2c(c1)CN(C(=O)c1cc(C)nc3cc(F)ccc13)CCO2 (configuration not stated)	-2%	nt	-23%	nt	-8%
SMILES	VACV Venus inh	Lassa entry inh	FMDV antiviral	Marburg entry inh	Vaccinia mCherry
Cc1cc(/C=C/c2c(C)cnc3ccccc23)ccc1N(C)C	-20%	nt	nt	nt	-21%
Cc1ccc(-n2ncc3c(SCc4ccccn4)ncnc32)c(C)c1	5%	0.56µM*	?	?	5µM*
CC(C)=CCCC(C)=CCN1C(=O)[C@@]2(C[C@@H](C)C[C@@H](C)O2)c2ccccc21	nt	nt	nt	-7%[14.2 µM]	nt
CSc1cccc(NC(=O)Nc2ccccc2C(N)=O)c1	-15%	nt	51%	nt	-9%
COc1ccc2ccccc2c1CN1CCc2nnc(CNC(=O)c3cccc(F)c3)n2CC1	0%	nt	-5%	nt	i
COc1cccc(/C=N/NC(=O)NC2CCCCC2)c1O	nt	nt	26%	nt	nt
CC1(C)CC(=O)C2=C(C1)OC1=C(C(=O)CC(C)(C)C1)C2c1ccc(O)cc1O	nt	-87%	6.3µM*	?	nt
CCN(CC1COc2ccccc2O1)C(=S)Nc1ccccc1 (configuration not stated)	nt	-3%	?	?	nt
C[C@@H]1CN([C@H](C)CO)C(=O)CCCn2nncc2CO[C@H]1CN(C)S(=O)(=O)c1cccc(C#N)c1	5µM*	nt	-5%	nt	?
N#Cc1c(N)nc(SCc2ccncc2)c(C#N)c1-c1cccs1	?	?	16µM*	?	?
COc1ccc2c(c1)CCc1cnc(-n3ncc(C(=O)N(C)CC4CCCN(C)C4)c3C)nc1-2 (configuration not stated)	-8%	nt	-6%	nt	-8%
FC(F)Oc1ccc(-c2csc(NNC3=NCCCCC3)n2)cc1	-13%	?	28µM*	?	-7%
COc1ccc(NC(=O)c2nc(S(=O)(=O)Cc3cccc(C)c3)ncc2Cl)c(OC)c1	nt	nt	3.2µM*	nt	nt
Cn1c(CS(=O)Cc2c(Cl)cccc2Cl)nnc1SCc1c(Cl)cccc1Cl (configuration not stated)	nt	-6%	-4%	?	nt
CN(Cc1ccco1)c1ncnc2ccc(-c3cccc(C#N)c3)cc12	10%	nt	-18%	nt	-8%
Cc1c(C(=O)NC2CCN(Cc3ccccc3)C2)oc2c(Cl)cccc12 (configuration not stated)	-10%	10µM*	-29%	?	?
Cc1cc(C)c(S(=O)(=O)c2ccc(Cl)cc2)c(Cl)n1	-8%	-16%	-11%	-13%[46.1 µM]	-6%
Cc1cccc(N/C(N)=N/c2nc3c(c(=O)[nH]2)CCCC3)c1	nt	4%	4%	-45%	nt
Cc1c(N2C(=O)S[C@H](CC(=O)O)C2=O)c(=O)n(-c2ccccc2)n1C	nt	nt	nt	12%	nt
CC[n+]1c(/C=C/N(C)c2ccccc2)n(-c2ccccc2)c2ccc(-c3nc4ccccc4s3)cc21	4.5µM*	2.5µM*	6.3µM*	?	?
COC(=O)[C@]1(C)CC[C@@]2(C)CC[C@@]3(C)C4=CC=C5C(=CC(=O)C(O)=C5C)[C@@]4(C)CC[C@@]3(C)C2C1 (some centres not stated)	-27%	nt	10µM*	nt	-17%
CN=c1scc(-c2ccc(F)cc2)n1/N=C/c1ccc(O)c(O)c1	-18%	?	1.3µM*	18µM*	?
Oc1ccc(/C=N/Nc2ncc(Br)cn2)c(O)c1	?	?	10%	?	2.5µM*
N=C(N)SCc1ccccc1Cl	-6%	-8%	?	8.2µM*	i
Cc1ccc(-c2cn3c(=O)cc(C)[nH]c3n2)cc1	nt	15µM*	39%	-10%	nt
COc1cc2c3cc1Oc1cc(ccc1O)CC1c4c(cc(OC)c(O)c4Oc4ccc(cc4)CC3N(C)CC2)CC[N+]1(C)C (configuration not stated)	4%	nt	-7%	nt	-11%
O=C(CCl)N1N=C(c2cccs2)CC1c1ccco1 (configuration not stated)	-21%	?	16µM*	?	?
CCCCCCCCCCCC(=O)NC(C(=O)OCC)C(O)c1cccc([N+](=O)[O-])c1 (configuration not stated)	-29%	?	?	11µM*	-21%
